Test results as given in PubChem BioAssay (NCATS).
Inconclusive results are not listed. Calls of active or inactive are those of the source. The call rests on the fitted dose curve; in most records, active means well fitted curve in the direction sought with a large enough effect; inconclusive means small, poorly fitted or top-dose-only effect, or another doubt; inactive means no such curve, though single readings can be large; an effect the other way counts as inactive or inconclusive.

Key:
[1] = qHTS to identify inhibitors of the type 1 interferon - major histocompatibility complex class I in skeletal muscle: primary screen against the NCATS Pharmaceutical Collection (AID 1347407);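 further: luminescence of HiBiT knocked into endogenous HLA-B as interferon-induced MHC class I level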; further: potency means the concentration at half of the fitted maximal effect
Procedure, shortened: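 Luminescence from HiBiT-tagged endogenous HLA-B*08:01 served as the read-out of IFN-beta-induced MHC class I in CRISPR-engineered C25cl48 myoblasts. Cells received 4 ng/ml IFN-beta plus compound (high final 46 uM, […]) for 24 h.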

[2] = molecular target: Protein phosphatase 1D (Homo sapiens) (UniProt O15297); experiment: RapidFire Mass Spectrometry qHTS Assay for Modulators of WT P53-Induced Phosphatase 1 (WIP1) (AID 1347424);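 further: amount of dephosphorylated VEPPL-S-QETFS peptide product formed by WIP1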; further: potency means the concentration at half of the fitted maximal effect
Procedure, shortened: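 10 nM WIP1 + cpd, 1 h RT; + 2 uM VEPPL-pS-QETFS, 5 min RT; stop 0.5% formic acid; labelled product standard 1 uM; RapidFire MS. Buffer 50 mM Tris pH 7.5, 30 mM MgCl2, 1 mM TCEP.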

[3] = molecular target: Protein phosphatase 1D (Homo sapiens) (UniProt O15297); experiment: Rhodamine-PBP qHTS Assay for Modulators of WT P53-Induced Phosphatase 1 (WIP1) (AID 1347425)
Procedure, shortened: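 5 nM WIP1 + 10 uM Rh-PBP, 50 mM Tris pH 7.5, 30 mM MgCl2, 1 mM TCEP, 0.1 mM EGTA, BSA; cpds pinned, 1 hr RT; + 10 uM phosphopeptide; fluorescence 1-min reads x 11 min; delta = f1 - f0.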

[4] = qHTS to identify inhibitors of the type 1 interferon - major histocompatibility complex class I in skeletal muscle: primary screen against the NCATS LOPAC collection (AID 1347405);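 further: lytic HiBiT luminescence reporting HLA-B protein level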
Procedure, shortened: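 Luminescence from HiBiT fused to endogenous HLA-B in CRISPR-engineered human myoblasts served as the read-out. Cells received 4.0 ng/ml IFN-beta plus compound (seven concentrations, 1:4.3 steps, highest 46 uM final) for 24 hrs before lytic detection.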

[5] = qHTS for inhibitors of adenylyl cyclases using a fission yeast platform: a pilot screen against the NCATS LOPAC library (AID 1347410)
Procedure, shortened: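 Fission yeast qHTS: CHP2027 cells (AC9-GNAS-PDE4D2, fbp1-GFP), 5x10^6 cells/mL working density, EMM + His/Lys/Ura; LOPAC at up to 57 µM final; 18 h dark, 30C; GFP by laser cytometry. DPI positive control, DMSO vehicle.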

[6] = Validation qHTS assay for inhibitors of Activation Induced Cytidine Deaminase (AID): UDG Counterscreen signal (AID 1347427)
Procedure, shortened: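 Counterscreen read of UDG activity (2 U/mL, 4/3x) in the FRET deamination format with AID (1 uM, 4/3x), DJC20/DJC23 substrates (250 nM, 4x), 4 h at room temperature. NaOH stop, fluorescence at 560 ex/665 em.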

[7] = Primary qHTS for inhibitors of La Crosse Virus (LACV) - induced cell death in SH-SY5Y cells (AID 1508616);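 further: top concentration of the series differs between compounds; higher means more rescue of cells from virus-induced death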
Procedure, shortened: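 Protection against LACV-induced cell death is scored in SH-SY5Y cells exposed to compounds and virus (0.01 MOI) for 6 days. Data normalized to virus-infected DMSO wells and virus-free DMSO wells.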

[8] = qHTS to identify inhibitors of the type 1 interferon - major histocompatibility complex class I in skeletal muscle: primary screen against the NCATS Mechanism Interrogation Plate v5.0 (MIPE) Libary (AID 1347411); further: nearly all actives have a fitted effect of over 65% in size; further: potency means the concentration at half of the fitted maximal effect
Procedure, shortened: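 Luminescence from HiBiT-tagged endogenous HLA-B*08:01 served as the MHC class I read-out. CRISPR-engineered C25cl48 human myoblasts received 4.0 ng/ml IFN-beta plus compound for 24 hrs, with an 11-point, 1:3 series topping at 46 uM final.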

Measured: Potency

Protein phosphatase 1D (Homo sapiens), sequence (O15297 whole entry, looked up): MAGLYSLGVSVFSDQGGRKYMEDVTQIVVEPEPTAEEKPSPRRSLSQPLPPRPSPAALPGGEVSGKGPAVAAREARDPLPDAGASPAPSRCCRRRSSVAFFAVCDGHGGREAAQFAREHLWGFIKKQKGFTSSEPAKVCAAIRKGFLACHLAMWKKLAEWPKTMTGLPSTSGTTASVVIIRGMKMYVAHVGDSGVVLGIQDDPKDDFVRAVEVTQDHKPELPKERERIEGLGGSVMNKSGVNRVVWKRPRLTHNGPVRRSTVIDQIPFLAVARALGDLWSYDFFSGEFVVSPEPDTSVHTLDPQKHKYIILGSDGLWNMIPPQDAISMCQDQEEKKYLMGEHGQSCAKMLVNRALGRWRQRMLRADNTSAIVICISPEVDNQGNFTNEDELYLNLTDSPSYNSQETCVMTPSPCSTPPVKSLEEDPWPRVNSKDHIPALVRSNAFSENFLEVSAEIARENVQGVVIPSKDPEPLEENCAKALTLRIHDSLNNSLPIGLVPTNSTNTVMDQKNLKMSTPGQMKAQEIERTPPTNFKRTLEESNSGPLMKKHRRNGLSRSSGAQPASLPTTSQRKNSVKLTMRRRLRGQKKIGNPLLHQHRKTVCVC

COc1cccc2c1C(=O)c1c(O)c3c(c(O)c1C2=O)C[C@@](O)(C(C)=O)C[C@@H]3O[C@H]1C[C@H](N)[C@H](O)[C@H](C)O1
active: [1] 3.33 µM
inactive: [2] | [3]

Cc1ccccc1C(=O)Nc1ccc(C(=O)N2CCCC(N(C)C)c3ccccc32)cc1 (stereo not drawn)
inactive: [1] | [2] | [3]

N[C@@H](Cc1cnc[nH]1)C(=O)O
inactive: [4] | [5] | [6] | [7]

Nc1cc(Cl)c(NC2=NCCN2)c(Cl)c1
inactive: [4] | [5] | [6] | [7]

N[C@H](CO)C(=O)O
inactive: [4] | [5] | [6] | [7]

O=c1c(-c2ccccc2)c1-c1ccccc1
inactive: [1] | [2] | [3]

CC(=O)O[C@H]1C[C@@H]2CC[C@@H]3[C@H](CC[C@@]4(C)[C@H]3C[C@H]([N+]3(C)CCCCC3)[C@@H]4OC(C)=O)[C@@]2(C)C[C@@H]1[N+]1(C)CCCCC1
inactive: [4] | [5] | [6] | [7]

Oc1ccc(O)cc1
not listed: [8]
inactive: all other assays above

CCN1CCCC1=O
inactive: [1] | [2] | [3]

CC1(C)CCC(NC(=O)[C@@H](N)CCC(=O)O)CC1
inactive: [4] | [5] | [6] | [7]

CC1(C)O[C@@H]2C[C@H]3[C@@H]4C[C@H](F)C5=CC(=O)C=C[C@]5(C)[C@H]4[C@@H](O)C[C@]3(C)[C@]2(C(=O)CO)O1
inactive: [1] | [8] | [3] | [7]

CCC(NC(C)C)C(O)c1ccc(O)c(O)c1 (stereo not drawn)
inactive: [4] | [5] | [6] | [7]

O=C1CCC(c2ccc(-n3ccnc3)cc2)=NN1
inactive: [4] | [5] | [6] | [7]

Cc1cc(N)c2cc(NC(=O)Nc3ccc4nc(C)cc(N)c4c3)ccc2n1
inactive: [1] | [2] | [3]

COc1c(C)c2c(c(O)c1C/C=C(\C)CCC(=O)O)C(=O)OC2
inactive: [1] | [8] | [2] | [3]

CNCCC(Oc1ccccc1C)c1ccccc1 (stereo not drawn)
inactive: [4] | [5] | [6] | [7]

CC(CCc1ccccc1)NCC(O)c1ccc(O)c(C(N)=O)c1 (stereo not drawn)
inactive: [4] | [5] | [6] | [7]

CC[C@H](C)C(=O)O[C@H]1CCC=C2C=C[C@H](C)[C@H](CC[C@@H]3C[C@@H](O)CC(=O)O3)[C@H]21
inactive: [4] | [5] | [8] | [6] | [7]

CCCC1O[C@@H]2C[C@H]3[C@@H]4CCC5=CC(=O)C=C[C@]5(C)[C@H]4[C@@H](O)C[C@]3(C)[C@]2(C(=O)CO)O1 (stereo partly drawn)
inactive: [4] | [5] | [6] | [7]

Nc1ccn([C@@H]2O[C@H](CO)[C@@H](O)C2(F)F)c(=O)n1
inactive: [1] | [8] | [2] | [3] | [7]

CCCn1c(=O)[nH]c(=O)c2[nH]cnc21
inactive: [4] | [5] | [6] | [7]

CC(=O)Nc1c(I)cc(I)c(C(=O)O)c1I
inactive: [1] | [2] | [3]

COc1cccc2c1C(=O)c1c(O)c3c(c(O)c1C2=O)C[C@@](O)(C(=O)CO)C[C@@H]3O[C@H]1C[C@H](N)[C@H](O)[C@H](C)O1
inactive: [2] | [3]
active: [1] 23.6 µM | [8] 0.829 µM

CCN(CCCCOC(=O)c1ccc(OC)c(OC)c1)C(C)Cc1ccc(OC)cc1 (stereo not drawn)
inactive: [1] | [2] | [3]

CC(=O)O[C@]1(C(C)=O)CC[C@H]2[C@@H]3C[C@H](C)C4=CC(=O)CC[C@]4(C)[C@H]3CC[C@@]21C
inactive: [1] | [8] | [2] | [3] | [7]

C1CCc2nnnn2CC1
inactive: [4] | [5] | [6] | [7]

CC(C)COC(=O)OCN1C(=O)CN(CCN2CC(=O)N(COC(=O)OCC(C)C)C(=O)C2)CC1=O
inactive: [4] | [5] | [6] | [7]

C[N+]1(CCCCC[N+]2(C)CCCC2)CCCC1
inactive: [4] | [5] | [6] | [7]

O=C(O)c1cc2cc(Cc3cccnc3)ccc2o1
inactive: [4] | [5] | [6] | [7]

CC/C(=C(/CC)c1ccc(O)cc1)c1ccc(O)cc1
active: [2] 15.8 µM
inactive: [1] | [8] | [7]

COC(=O)[C@H]1[C@H]2C[C@H]3c4[nH]c5ccccc5c4CCN3C[C@H]2CC[C@@H]1O
inactive: [4] | [5] | [6] | [7]

CN(C)CC/C=C1/c2ccccc2COc2ccc(CC(=O)O)cc21
inactive: [1] | [8] | [2] | [3] | [7]
